Hit rate of the full screen: of about 1,100 compounds, about 340 (31%) were called active. Not shown: some 40% with an inconclusive outcome. Calls follow the shape of the dose curve; as a rule, active = well fitted inhibition curve with a large enough effect; inconclusive = small, poorly fitted or top-dose-only effect; inactive = flat fitted curve, though single readings scatter. These entries were drawn from the full list.
biological target: Phosphatidylinositol 5-phosphate 4-kinase type-2 alpha (Homo sapiens) (UniProt P48426); assay: qHTS for Inhibitors of PI5P4K: Confirmation in Primary Assay; details: PI5P4Kalpha enzyme, ADP-Glo luminescence, 60 min; series mostly up to 76.9 µM; activity change, negative = inhibition: at the top concentration; also: nearly all actives have a fitted effect of over 65% in size
Method in brief: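 PI5P4Kα with lipid substrate in 0.038 M HEPES pH 7.4, 0.28 mM EGTA, 0.1% CHAPS, 5% DMSO; compounds pinned in, reaction started with 5 microM ATP, 60 min at room temperature. ADP formed read by ADP-Glo luminescence.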
% is scaled to controls: 0 for no effect and ±100 for the full control effect; potency is read from the fitted curve at half-maximal effect.

Phosphatidylinositol 5-phosphate 4-kinase type-2 alpha (Homo sapiens), sequence (P48426 whole entry, looked up): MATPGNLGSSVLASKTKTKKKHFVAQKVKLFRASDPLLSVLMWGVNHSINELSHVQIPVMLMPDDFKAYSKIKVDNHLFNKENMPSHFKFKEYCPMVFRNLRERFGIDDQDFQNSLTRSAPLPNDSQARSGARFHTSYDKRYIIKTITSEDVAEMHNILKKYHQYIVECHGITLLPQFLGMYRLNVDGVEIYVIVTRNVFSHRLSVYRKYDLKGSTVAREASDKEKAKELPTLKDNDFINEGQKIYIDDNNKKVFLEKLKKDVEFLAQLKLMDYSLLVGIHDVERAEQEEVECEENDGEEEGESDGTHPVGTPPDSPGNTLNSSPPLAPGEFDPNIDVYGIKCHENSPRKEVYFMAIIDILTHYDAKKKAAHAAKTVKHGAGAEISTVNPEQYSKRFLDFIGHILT

Activity change, negative = inhibition, inactive:
Cc1ccc(NC(=O)CN(C)C(=O)COc2ccc(C(=O)c3ccc(F)cc3)cc2)cc1 7.3%
CC1Cc2ccccc2N1C(=O)COC(=O)CCc1nc2ccccc2c(=O)[nH]1 (stereo not drawn) -11.1%
CC(=O)c1cccc(NC(=O)c2cc(-c3ccco3)nc3ccccc23)c1 -24.5%
COc1ccc(C(=O)N2CCCC2(C)C(=O)O)cc1C(F)(F)F (stereo not drawn) -0.629%
c1ccc2c(OCCCCN3CCOCC3)cccc2c1 -1.13%
CC1Cc2ccccc2N1C(=O)CNc1cccc(S(=O)(=O)N2CCCC2)c1 (stereo not drawn) -3.8%
Cc1csc(=O)n1CCC(=O)OCC(=O)Nc1ccc(N2CCOCC2)cc1 -1.41%
CN(Cc1ccccc1)C(=O)c1csc([C@H]2C[C@H](O)[C@@H](CO)O2)n1 -0.235%
O=C(COc1ccc([N+](=O)[O-])cc1)Nc1cccnc1 -5.44%
O=C(O)c1ccc(Cl)c(S(=O)(=O)Nc2ccc3[nH]c(=O)[nH]c3c2)c1 -19.7%
Cc1ccc(N(C(=O)CNC(=O)c2ccco2)C(C(=O)NC2CCCC2)c2cccnc2)c(C)c1 (stereo not drawn) 0.488%
O=C(CSc1nc(O)cc(=O)n1-c1ccccc1)Nc1nc2ccccc2s1 -23.2%
COc1cc(NC2=Nc3cccc4cccc2c34)cc(OC)c1OC -1.43%
Cc1ccc(S(=O)(=O)N2[C@@H](c3ccc(C(C)(C)C)cc3)C(C(=O)O)=CC[C@H]2c2ccc(C(C)C)cc2)cc1 -29.1%
Cc1cccc(S(=O)(=O)NC(=O)C2(C)CCN2C(=O)Cc2cc(F)ccc2F)c1 (stereo not drawn) -1.58%
O=C(CSC1=NCCS1)NCc1ccco1 -2.33%
COc1ccc(S(=O)(=O)N2CCCC(C(=O)Nc3cccnc3)C2)cc1Cl (stereo not drawn) -1.94%
COC(=O)c1c(NC(C)=O)sc(C(=O)Nc2ccccc2)c1C -0.19%
CSc1ncccc1C(=O)Nc1ccc(OC(F)(F)F)cc1 11.7%
COc1ccc(OC)c(C2CC(=O)N3CN(c4cccc(Cl)c4)CSC3=C2C#N)c1 (stereo not drawn) -11.7%
CCNC(=O)c1ccccc1SCC(=O)Nc1ccc(F)cc1 1.84%
O=C(CSc1nncn1-c1ccccc1)Nc1ccc(N2CCOCC2)cc1 -6.25%
CCCCC1=CC2=C(c3ccco3)C(=O)C(C)(OC(=O)c3ccc(OC)cc3)C(=O)C2=CN1Cc1ccccc1 (stereo not drawn) -20%
CC(Oc1ccc(F)cc1)C(=O)N1CCN(c2ncccn2)CC1 (stereo not drawn) 0.356%
Cc1cc(C)c2c(N)c(C(=O)Nc3c(C)n(C)n(-c4ccccc4)c3=O)sc2n1 2%
O=c1[nH]c(N2CCOCC2)cc2ccccc12 1.03%
COc1ccc(C(=O)NCCSc2ccccc2)cc1OC -0.179%
CN1CCN(S(=O)(=O)c2ccc(N3CCc4ccccc4C3)nc2)CC1 -1.8%
O=C(CSc1ncnc2sc3c(c12)CCC3)N1CCOCC1 -28.5%
NC(=O)C1CCN(c2cc(Cl)nc(N)n2)CC1 -5.15%
COc1cccc(CNS(=O)(=O)c2ccccc2Br)c1OC -0.448%
O=C(COc1ccccc1)Nc1cccc(-c2ccc(N3CCOCC3)nn2)c1 -18.8%
CCOC(=O)[C@]12CCCC=C1N(Cc1ccccc1)C(=O)[C@H](CC(=O)NCCCOC)C2 -0.167%
CCO[C@@H]1OC(C(=O)NCc2ccccc2)=C[C@H](C(C)(C)C)[C@H]1CCCO 3.67%
NS(=O)(=O)c1cccc(NC(=O)CSc2nnnn2-c2ccccc2)c1 1.94%

Potency, active:
Cc1oc(-c2ccc(Cl)cc2)cc1-c1nn2c(-c3ccoc3C)nnc2s1 14.1 µM
CCn1c(SCc2nc3sc(C(=O)O)c(C)c3c(=O)[nH]2)nc2ccccc21 12.6 µM
O=C(COc1cccc2ccccc12)Nc1ccc(Cl)cc1C(=O)O 25.1 µM
Cc1sc2ncnc(NC(C)C(=O)O)c2c1C (stereo not drawn) 3.98 µM
COc1ccc(S(=O)(=O)N2CCN(C(=O)c3cc4c(s3)CCC4)CC2)cc1 7.08 µM
O=C(NCc1ccco1)c1ccc([N+](=O)[O-])o1 31.6 µM
Cc1ccc(-c2cc(C(=O)NCc3ccco3)c3ccccc3n2)o1 14.1 µM
O=c1[nH]c2ccccc2n2c(-c3ccccc3)nnc12 5.01 µM
O=S(=O)(O)c1cc(O)c2cc(Nc3ccccc3)ccc2c1 2 µM
O=C(c1cccc(-n2cccc2)c1)N1CCN(S(=O)(=O)c2ccccc2)CC1 3.98 µM
CC1=NN(c2nc(-c3ccc(Cl)cc3)cs2)C(=O)C1 15.8 µM
Cc1ccc(NC(=O)c2cccc(C(=O)Nc3ccc(C)cc3C(=O)O)c2)c(C(=O)O)c1 8.91 µM
N#Cc1c(NC(=O)CSc2ncnc3sccc23)oc(-c2ccco2)c1-c1ccco1 17.8 µM
CCc1c(C)sc(NC(=O)c2ccoc2C)c1C(N)=O 12.6 µM
Cc1ccc(NC(=O)CN(C)C(=O)c2cccc(-n3cccc3)c2)cc1 20 µM
CCc1nnc(NC(=O)c2cc(-c3ccco3)nc3ccccc23)s1 3.55 µM
O=c1c2c3c(sc2[nH]c(=S)n1Cc1ccco1)CCC3 7.08 µM
NC(=O)c1c(NC(=O)c2ccccc2)sc2c1CCC2 25.1 µM
O=C(O)c1cccc(NC(=O)c2cn(-c3ccccc3)nc2-c2cc3ccccc3o2)c1 14.1 µM
Cn1c(=O)c2[nH]c(-c3ccc(S(=O)(=O)O)cc3)nc2n(C)c1=O 12.6 µM
NC(=O)c1c(NC(=O)c2cc3ccccc3o2)sc2c1CCC2 31.6 µM
O=c1c2ccccc2[nH]c2ccc(O)cc12 20 µM
COc1cccc(NS(=O)(=O)c2ccc3c(c2)C2C=CCC2C(c2ccc(C(=O)O)cc2)N3)c1 (stereo not drawn) 31.6 µM
O=C(NC(c1ccc(Cl)cc1)c1cc(Cl)c2cccnc2c1O)c1cccnc1 (stereo not drawn) 22.4 µM
CN(C)c1ccc2nc3ccc(=O)cc-3sc2c1 11.2 µM
Oc1c(C(c2ccccc2)N2CCOCC2)ccc2ccccc12 (stereo not drawn) 3.98 µM
COc1cc(C(=O)Nc2scc(-c3ccc(C)cc3)c2C(=O)O)cc(OC)c1OC 3.55 µM
O=C(c1ccc(Br)cc1)c1cc2ccc(O)cc2oc1=O 11.2 µM

Reference: PubChem BioAssay AID743286 (National Center for Advancing Translational Sciences (NCATS), 2014)
